{"source": "PubChem BioAssay (NCATS)", "key": {"[1]": {"test": "qHTS drug screen for cell cycle checkpoint inhibitors in PARPi-resistant BRCA-mutant ovarian cancer cell lines. (AID 1963452; calls by dose curve)", "conditions": "PEO1/OlaR viability, CellTiter-Glo luminescence, 96 h, stronger effect = lower value", "summary_of_the_method": "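PEO1, PEO4 and PEO1/OlaR ovarian cancer cells, 600 per well, exposed 96 h at 37C to a dilution series. Viability read by CellTiter-Glo luminescence, normalized to DMSO and empty wells; activity summarized as Z-AUC.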"}, "[2]": {"test": "qHTS profiling for inhibitors of Plasmodium falciparum proliferation (AID 504749);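 also: 0% = DMSO vehicle and full inhibition = artemisinin control; nearly all actives have a fitted effect of over 60% in size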", "conditions": "P. falciparum in erythrocytes, SYBR Green DNA, 72 h", "summary_of_the_method": "(§1)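 Fluorescence of SYBR Green-bound parasite DNA, read at 485/535 nm, served as the growth measure. Infected erythrocytes were cultured with compound 72 h; artemisinin (0.29 uM) and DMSO wells defined the normalization range.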"}, "3D7": {"system": "3D7", "test": "qHTS profiling for inhibitors of Plasmodium falciparum proliferation (AID 504749)", "conditions": "P. falciparum in erythrocytes, SYBR Green DNA, 72 h; series mostly up to 28.7 µM", "summary_of_the_method": "as §1"}, "[3]": {"test": "qHTS for identification of novel therapeutic agents for treatment of microphthalmiaassociated transcription factor (MiT) renal cell carcinoma (RCC) (AID 1963991)", "conditions": "CellTiter-Glo, 48 h, stronger effect = lower value", "summary_of_the_method": "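Three TFE3-fusion RCC cell lines (UOK109, UOK124, UOK145), 500 cells/well, were exposed to the 1912-compound MIPE 4.0 library for 48 hours at 37 C. Viability was read by CellTiter-Glo luminescence, normalised to DMSO (100%) and empty wells (0%), with 11-concentration curve fits.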"}, "[4]": {"conditions": "at 28.7 µM (top of the series), parasite line A"}, "[5]": {"conditions": "at 28.7 µM (top of the series), parasite line B"}, "[6]": {"conditions": "TFE3-RCC UOK109 viability, measured here: UOK109 Z-AUC"}, "[7]": {"conditions": "TFE3-RCC viability, measured here: UOK124 Z-AUC"}, "[8]": {"conditions": "TFE3-RCC viability, measured here: UOK145 Z-AUC"}, "[9]": {"conditions": "at 12.8 µM (top of the series), parasite line A"}, "[10]": {"conditions": "at 12.8 µM (top of the series), parasite line B"}}, "note": "Inconclusive results are not listed. Calls of active or inactive are those of the source. Unless noted, calls follow the shape of the dose curve; as a rule, active = well fitted inhibition curve with a large enough effect; inconclusive = small, poorly fitted or top-dose-only effect; inactive = flat fitted curve, though single readings scatter."}
{"smiles": "CC(C)OC(=O)C(C(=O)OC(C)C)=C1SC=CS1", "values": [{"measurement": "Z-AUC", "setting": "[1]", "result": "1.21 (inactive)"}, {"measurement": "Z-AUC", "setting": "[1]; measured here: PEO1 parental Z-AUC", "result": 0.837}, {"measurement": "Z-AUC", "setting": "[1]; measured here: PEO4 Z-AUC", "result": 1.06}, {"measurement": "activity, negative = inhibition", "setting": "[2]; [4]", "result": "2.72% (inactive)"}, {"measurement": "activity, negative = inhibition", "setting": "[2]; [5]", "result": "16.3% (inactive)"}, {"measurement": "Potency", "setting": "3D7", "result": "inactive"}]}
{"smiles": "CCN1CCCC1CNC(=O)c1cc(S(N)(=O)=O)ccc1OC", "note": "(stereo not given)", "values": [{"measurement": "z-score", "setting": "[3]; [6]", "result": 0.447}, {"measurement": "z-score", "setting": "[3]; [7]", "result": 0.683}, {"measurement": "z-score", "setting": "[3]; [8]", "result": 0.799}]}
{"smiles": "COc1ccccc1OCC(O)COC(N)=O", "note": "(stereo not given)", "values": [{"measurement": "z-score", "setting": "[3]; [6]", "result": 0.0196}, {"measurement": "z-score", "setting": "[3]; [7]", "result": 0.974}, {"measurement": "z-score", "setting": "[3]; [8]", "result": 0.377}]}
{"smiles": "Nc1ccc(S(=O)(=O)Nc2ccccn2)cc1", "values": [{"measurement": "z-score", "setting": "[3]; [6]", "result": 1.57}, {"measurement": "z-score", "setting": "[3]; [7]", "result": 0.543}, {"measurement": "z-score", "setting": "[3]; [8]", "result": 0.723}, {"measurement": "activity, negative = inhibition", "setting": "[2]; [9]", "result": "-13.7% (inactive)"}, {"measurement": "activity, negative = inhibition", "setting": "[2]; [10]", "result": "-1.88% (inactive)"}, {"measurement": "Potency", "setting": "3D7", "result": "inactive"}]}
{"smiles": "COc1cnc(NS(=O)(=O)c2ccc(N)cc2)nc1", "values": [{"measurement": "activity, negative = inhibition", "setting": "[2]; [9]", "result": "3.37% (inactive)"}, {"measurement": "activity, negative = inhibition", "setting": "[2]; [10]", "result": "2.7% (inactive)"}, {"measurement": "Potency", "setting": "3D7", "result": "inactive"}]}
{"smiles": "Cc1ccnc2c1NC(=O)c1cccnc1N2C1CC1", "values": [{"measurement": "activity, negative = inhibition", "setting": "[2]; [4]", "result": "0.983% (inactive)"}, {"measurement": "activity, negative = inhibition", "setting": "[2]; [5]", "result": "-17.2% (inactive)"}, {"measurement": "Potency", "setting": "3D7", "result": "inactive"}]}
{"smiles": "CCCN[C@H]1CCc2nc(N)sc2C1", "values": [{"measurement": "z-score", "setting": "[3]; [6]", "result": 0.498}, {"measurement": "z-score", "setting": "[3]; [7]", "result": 0.618}, {"measurement": "z-score", "setting": "[3]; [8]", "result": 0.718}, {"measurement": "activity, negative = inhibition", "setting": "[2]; [4]", "result": "16.7% (inactive)"}, {"measurement": "activity, negative = inhibition", "setting": "[2]; [5]", "result": "18.6% (inactive)"}, {"measurement": "Potency", "setting": "3D7", "result": "inactive"}]}
{"smiles": "CN1CCN(c2c(F)cc3c(=O)c(C(=O)O)cn4c3c2OCN4C)CC1", "values": [{"measurement": "activity, negative = inhibition", "setting": "[2]; [4]", "result": "4.43% (inactive)"}, {"measurement": "activity, negative = inhibition", "setting": "[2]; [5]", "result": "17.6% (inactive)"}, {"measurement": "Potency", "setting": "3D7", "result": "inactive"}]}
{"smiles": "COc1ccc(C(=O)CC(=O)c2ccc(C(C)(C)C)cc2)cc1", "values": [{"measurement": "activity, negative = inhibition", "setting": "[2]; [4]", "result": "0.965% (inactive)"}, {"measurement": "Potency", "setting": "3D7", "result": "inactive"}]}
{"smiles": "Cc1ncc([N+](=O)[O-])n1CCO", "values": [{"measurement": "activity, negative = inhibition", "setting": "[2]; [4]", "result": "-7.64% (inactive)"}, {"measurement": "activity, negative = inhibition", "setting": "[2]; [5]", "result": "6.06% (inactive)"}, {"measurement": "Potency", "setting": "3D7", "result": "inactive"}]}
{"smiles": "COc1cccc(N(C)C(=S)Oc2ccc3c(c2)CCCC3)n1", "values": [{"measurement": "z-score", "setting": "[3]; [6]", "result": 0.559}, {"measurement": "z-score", "setting": "[3]; [7]", "result": 0.578}, {"measurement": "z-score", "setting": "[3]; [8]", "result": 1.67}, {"measurement": "activity, negative = inhibition", "setting": "[2]; [4]", "result": "-29.5% (inactive)"}, {"measurement": "activity, negative = inhibition", "setting": "[2]; [5]", "result": "-22.3% (inactive)"}]}
{"smiles": "COc1nc(N)nc2c1ncn2[C@@H]1O[C@H](CO)[C@@H](O)[C@@H]1O", "values": [{"measurement": "z-score", "setting": "[3]; [6]", "result": 0.831}, {"measurement": "z-score", "setting": "[3]; [7]", "result": 1.01}, {"measurement": "z-score", "setting": "[3]; [8]", "result": 0.757}, {"measurement": "activity, negative = inhibition", "setting": "[2]; [4]", "result": "-5.23% (inactive)"}, {"measurement": "activity, negative = inhibition", "setting": "[2]; [5]", "result": "-4.98% (inactive)"}, {"measurement": "Potency", "setting": "3D7", "result": "inactive"}]}
{"smiles": "CC1=C(C(=O)O)N2C(=O)[C@@H](NC(=O)C(N)c3ccccc3)[C@H]2SC1", "note": "(stereo not given in full)", "values": [{"measurement": "z-score", "setting": "[3]; [6]", "result": 1.68}, {"measurement": "z-score", "setting": "[3]; [7]", "result": 0.228}, {"measurement": "z-score", "setting": "[3]; [8]", "result": 0.731}]}
{"smiles": "Cc1cccc(Nc2ccncc2S(=O)(=O)NC(=O)NC(C)C)c1", "values": [{"measurement": "z-score", "setting": "[3]; [6]", "result": 0.581}, {"measurement": "z-score", "setting": "[3]; [7]", "result": 0.17}, {"measurement": "z-score", "setting": "[3]; [8]", "result": 0.58}, {"measurement": "activity, negative = inhibition", "setting": "[2]; [9]", "result": "-0.953% (inactive)"}, {"measurement": "activity, negative = inhibition", "setting": "[2]; [10]", "result": "11.1% (inactive)"}, {"measurement": "Potency", "setting": "3D7", "result": "inactive"}]}
{"smiles": "COc1ccc2c(c1)c(CC(=O)OCC(=O)O)c(C)n2C(=O)c1ccc(Cl)cc1", "values": [{"measurement": "z-score", "setting": "[3]; [6]", "result": 1.12}, {"measurement": "z-score", "setting": "[3]; [7]", "result": 1.19}, {"measurement": "z-score", "setting": "[3]; [8]", "result": 0.507}]}
{"smiles": "CC(C)(C#N)c1cc(Cn2cncn2)cc(C(C)(C)C#N)c1", "values": [{"measurement": "z-score", "setting": "[3]; [6]", "result": 0.558}, {"measurement": "z-score", "setting": "[3]; [7]", "result": 0.63}, {"measurement": "z-score", "setting": "[3]; [8]", "result": 0.487}, {"measurement": "activity, negative = inhibition", "setting": "[2]; [4]", "result": "5.33% (inactive)"}, {"measurement": "activity, negative = inhibition", "setting": "[2]; [5]", "result": "14.1% (inactive)"}, {"measurement": "Potency", "setting": "3D7", "result": "inactive"}]}
{"smiles": "CNC1CCCN(c2c(F)cc3c(=O)c(C(=O)O)cn(C4CC4)c3c2OC)C1", "note": "(stereo not given)", "values": [{"measurement": "activity, negative = inhibition", "setting": "[2]; [4]", "result": "5.3% (inactive)"}, {"measurement": "activity, negative = inhibition", "setting": "[2]; [5]", "result": "5% (inactive)"}, {"measurement": "Potency", "setting": "3D7", "result": "inactive"}]}
{"smiles": "O=C(O)c1cc(=O)[nH]c(=O)[nH]1", "values": [{"measurement": "z-score", "setting": "[3]; [6]", "result": 1.07}, {"measurement": "z-score", "setting": "[3]; [7]", "result": 0.79}, {"measurement": "z-score", "setting": "[3]; [8]", "result": 1.38}, {"measurement": "activity, negative = inhibition", "setting": "[2]; [4]", "result": "24.2% (inactive)"}, {"measurement": "activity, negative = inhibition", "setting": "[2]; [5]", "result": "6.15% (inactive)"}, {"measurement": "Potency", "setting": "3D7", "result": "inactive"}]}
{"smiles": "CC1=NN(c2ccccc2)C(=O)C1", "values": [{"measurement": "z-score", "setting": "[3]; [6]", "result": -4.96}, {"measurement": "z-score", "setting": "[3]; [7]", "result": 0.556}, {"measurement": "z-score", "setting": "[3]; [8]", "result": -3.3}, {"measurement": "activity, negative = inhibition", "setting": "[2]; [4]", "result": "3.27% (inactive)"}, {"measurement": "activity, negative = inhibition", "setting": "[2]; [5]", "result": "-12.4% (inactive)"}, {"measurement": "Potency", "setting": "3D7", "result": "inactive"}]}
{"smiles": "Cc1noc(NS(=O)(=O)c2ccc(N)cc2)c1C", "values": [{"measurement": "activity, negative = inhibition", "setting": "[2]; [4]", "result": "13.7% (inactive)"}, {"measurement": "activity, negative = inhibition", "setting": "[2]; [5]", "result": "4.61% (inactive)"}, {"measurement": "Potency", "setting": "3D7", "result": "inactive"}]}
